In PubChem BioAssay AID463173 (ICCB-Longwood Screening Facility, Harvard Medical School, 2010) one finds survival data, which are given here for 90 compounds.

Among all 52,000 compounds or so, about 1,700 (3.3%) were called active. Only a selection was taken, and actives are over-represented in it overall. Values without a mark were called inactive. Rule as the data show it: active = survival mostly below about 52% (no sharp cut-off); inactive = mostly above about 56%.

The experiment has as its system Wild type. Put plainly: S. aureus survival, RN4220 and DeltatarO strains – OD600, teichoic acid synthesis inhibitors, primary screen (AID 463173). The following applies: S. aureus RN4220 wild type/DeltatarO growth, OD600, 18 h, hits give low values, screened at 18.75 µg/mL (by protocol).
As for `Cc1ccc(S(=O)(=O)c2nc(-c3cccs3)oc2N2CCC(C)CC2)cc1`, the survival is -10% (active).

With `O=C1CC(=O)SC(c2ccccc2)=N1`, the survival was 105%.

As to `Cc1cccc(C)c1-n1ncc(C(=O)NCCN2CCOCC2)c1C1CCN(C(=O)OC(C)(C)C)CC1`, the survival is 75%.

As for `Cc1cc(C)cc(NC(=O)CN2C(=O)c3ccccc3Sc3ccc(C(=O)N4CCOCC4)cc32)c1`, the survival was 69%.

`Cc1ccc(N2CC(NC(=O)C3CCCC3)CC2=O)cc1` (stereo not given): the survival was 55%.

For `Cc1cccc(NC(=O)c2c(Br)sc3c2CCCC3)c1`, the survival is 0% (active).

Consider `Cc1ccc2c(c1)sc1nc(=O)n(-c3ccc(Cl)cc3)c(=O)n12`, for which the survival is 77%.

For `Cc1ccc(-n2ncc(C(=O)Nc3ccc4c(c3)OCCO4)c2C2CCN(C(=O)OC(C)(C)C)CC2)cc1C`, the survival is 82%.

Consider `Cc1cc2ccccc2n1-c1ccc(C(=O)N2CCC(C(=O)NCc3ccc(F)cc3)CC2)s1`, for which the survival is 1% (active).

Regarding `Cc1ccc(-c2nc(C)c(CCNS(=O)(=O)c3ccc(F)c(C(F)(F)F)c3)s2)cc1`, the survival is -6% (active).

As to `COC(=O)C1CCN(S(=O)(=O)c2cc3c4c(c2)C(C)C(=O)N4CCC3)CC1` (stereo not given), the survival is 125%.

For `Cc1ccc(NC(=O)[C@H](Cc2ccccc2)N2Cc3ccccc3C2=O)cc1F`, the survival is 78%.

For the compound `Cc1cccc(NC(=O)Cn2nnc(C(=O)Nc3ccccc3Br)c2N)c1C`, the survival is 0% (active).

Consider `CCOc1ccc(NC(=O)CCCc2nc(-c3cccc(OC)c3)no2)cc1`, for which the survival is 87%.

As to `Cc1ccc(CNC(=O)CN2C(=O)CCn3nc(-c4ccccc4)cc32)cc1`, the survival was 68%.

`O=C(NCCCN1CCN(c2ccccc2)CC1)c1nnc(Cc2ccc(F)cc2)o1`: the survival was 98%.

In the case of `CCCCN(C(=O)CCn1c(=O)oc2ccccc21)c1ccccc1`, the survival was 71%.

`O=C(CCc1cn(Cc2ccccc2F)c2ccccc12)NCc1ccc(Cl)cc1`: the survival was 81%.

Consider `Cc1ccc(CNC(=O)c2ccc(Cn3c(SCc4ccc(F)cc4)nc4cccnc43)cc2)o1`, for which the survival is 84%.

Take `CCn1nnc2cc(C(=O)Nc3ccc(C)c(Cl)c3)ccc21`: the survival is 53%.

In the case of `CCOc1ccc(N2CC(c3nc4ccccc4n3CCCCOc3ccc(OC)cc3)CC2=O)cc1` (stereo not given), the survival is 71%.

On to `CC(C)(C)C1CCc2c(sc(NC(=O)c3ccc(Cl)cc3)c2C(=O)NCc2ccco2)C1` (stereo not given), for which the survival is 95%.

With `CCc1ccccc1N(C)C(=O)C1CCCN(c2ncnc3c2nc2n3CCCCC2)C1` (stereo not given), the survival is 75%.

On to `CCOC(=O)c1nc(Nc2ccc(OC)cc2)c2ccccc2n1`, for which the survival was 143%.

`Cc1cc(OC(C)C(=O)Nc2sc3c(c2C(N)=O)CCCC3)ccc1Cl` (stereo not given): the survival was 82%.

Consider `CCCCC(=O)Nc1nnc(SCc2cc(=O)n3cc(C)ccc3n2)s1`, for which the survival is 63%.

On to `COc1ccc(C(=O)Nc2ccc(-c3nnc4n3CCCCC4)cc2)cc1OC`, for which the survival is 65%.

In the case of `COc1ccc(C(=O)c2cnc3ccc(C)cc3c2S(=O)(=O)c2ccccc2)cc1`, the survival is 79%.

In the case of `CCOC(=O)c1c(NC(C)=O)sc2c1CCC2`, the survival was 104%.

For `CCS(=O)(=O)c1oc(-c2ccc(F)cc2)nc1S(=O)(=O)c1ccccc1`, the survival is -1% (active).

For the compound `Cc1ccc2oc(-c3cc(NC(=O)Cc4ccccc4)ccc3Cl)nc2c1`, the survival is 70%.

`Cc1nc2c(-c3ccccc3)c(C)[nH]n2c(=O)c1Cc1ccc(C(C)C)cc1`: the survival was -5% (active).

`COc1ccc(CNC(=O)CN2C(=O)CCn3nc(-c4cn(C)c5ccccc45)cc32)cc1`: the survival was 80%.

As for `O=C(Cn1c(=O)sc2ccccc21)OCc1ccccc1`, the survival is 118%.

Consider `CN(Cc1ccccc1)C(=O)COc1ccc(S(=O)(=O)N2CCCC2)cc1`, for which the survival is 121%.

With `CCC(C)Sc1oc(-c2ccco2)nc1S(=O)(=O)c1ccc(Cl)cc1` (stereo not given), the survival was 25%.

As for `COc1ccc(NC(=O)Cn2c(=O)n(CCCCCC(=O)NCc3ccc4c(c3)OCO4)c(=O)c3sccc32)cc1Cl`, the survival is 89%.

With `O=C(Cn1cc(SCc2ccccc2)c2ccccc21)N1CCCCCC1`, the survival is 83%.

Consider `Cc1ccc(-c2nn3c(-c4ccc(C)cc4)nnc3c3ccccc23)cc1`, for which the survival is 20% (active).

`COc1ccc(N2CC3=C(C2=O)C(c2ccc(O)c(OC)c2)NC(=O)N3C)cc1` (stereo not given): the survival was 71%.

As for `CC(=O)Nc1ccc(NC(=O)c2c(C)nn(-c3ccccc3)c2-n2cccc2)cc1`, the survival is 80%.

In the case of `Cc1cc(N2CCCCC2)nc2ccc(NC(=O)c3cccc(Cl)c3)cc12`, the survival was -2% (active).

Turning to `COc1ccc(CCNC(=O)CSc2nc3ccccc3nc2Cc2ccc(C)cc2)cc1OC`, the survival is 52%.

In the case of `CCOC(=O)c1c(C)oc2nc(C)nc(Nc3cc(C)ccc3OC)c12`, the survival is 85%.

As to `CCc1ccc(CNC(=O)c2ccc3c(c2)nc2n3CCOC2)cc1`, the survival was 111%.

For `Cc1cccc(NC(=O)CSC2=Nc3ccccc3C3=NC(CC(=O)NCc4cccs4)C(=O)N23)c1` (stereo not given), the survival was 81%.

As to `O=C(NCCc1ccccc1)c1ccc2nc(CCc3ccccc3)oc2c1`, the survival is 0% (active).

For the compound `COc1ccccc1-c1cc2nc(C)c(CCC(=O)NCc3cccc(Cl)c3)c(C)n2n1`, the survival was 112%.

For the compound `CC1CCN(C(=O)c2c(NC(=O)c3ccccc3F)sc3c2CCC(C(C)(C)C)C3)CC1` (stereo not given), the survival was -2% (active).

As for `Cc1nn(C(=O)c2ccc(Br)cc2)c(C)c1S(=O)(=O)N1CCOCC1`, the survival is 71%.

Turning to `CC(C)(C)n1nnnc1C(c1ccc2ncccc2c1)N1CCc2ccccc21` (stereo not given), the survival was 111%.

As for `COc1cc(CNCCSc2nnnn2C)ccc1OCc1ccc(Cl)cc1Cl`, the survival is 0% (active).

Turning to `COCCCNC(=O)C(=O)NCC(c1ccc2c(c1)OCO2)N1CCOCC1` (stereo not given), the survival was 87%.

Regarding `CCn1ccc2cc(S(=O)(=O)N3CCCN(C(=O)Nc4ccc(C)cc4Cl)CC3)ccc21`, the survival is 63%.

`CCOC(=O)c1noc2nc(C)n(CC(=O)Nc3ccccc3F)c(=O)c12`: the survival is 124%.

Regarding `Cc1ccc(S(=O)(=O)c2c(O)cc(C)c(NS(=O)(=O)c3ccc(Cl)cc3)c2C)cc1`, the survival was 105%.

For `CCN(CC)S(=O)(=O)c1ccc(NC(=O)[C@H](CSCc2ccccc2)N2Cc3ccccc3C2=O)cc1`, the survival is 130%.

Take `CCNC(=O)C1CCN(Cc2cc3ccccc3n2Cc2ccc(C)cc2)CC1`: the survival was 85%.

As for `CCc1c(C)nc2nncn2c1Nc1ccc(C)c(F)c1`, the survival is 83%.

Take `COc1cc(NS(=O)(=O)c2cnc(N)nc2)cc(OC)c1`: the survival was 64%.

On to `CCN(C(=O)CCc1nc(-c2ccc(C)cc2)no1)c1cccc(Cl)c1`, for which the survival is -1% (active).

With `O=C(CCN1CCCCC1)c1ccccc1`, the survival was 92%.

Regarding `CCCc1nn2c(=O)cc(COC(=O)c3cccc(NC(=O)COc4ccc(F)cc4)c3)nc2s1`, the survival is 80%.

Turning to `CCOc1ccc(C(C)N)cc1` (stereo not given), the survival is 102%.

In the case of `Cn1cc(CN(C(=O)Nc2ccc(Cl)c(Cl)c2)C2CCCCC2)c2ccccc21`, the survival was 60%.

Take `O=C(O)CN1C(=O)/C(=N\N2C(=O)CSC2=S)c2ccccc21`: the survival was 90%.

For `CCOc1ccc(C(=O)CSc2nc3cc(C(=O)NC4CCCC4)ccc3c(=O)n2CC2CCCO2)cc1` (stereo not given), the survival was 0% (active).

Turning to `O=C(COCc1cc(-c2cccs2)on1)N1CCN(c2ccc(F)cc2)CC1`, the survival is 73%.

For `Cc1ccc(-n2ncc(C(=O)N3CCN(Cc4ccccc4)CC3)c2C2CCN(C(=O)OC(C)(C)C)CC2)cc1`, the survival is 124%.

Regarding `COc1nc(C)ccc1-c1noc(-c2ccccc2)n1`, the survival was 100%.

For the compound `COc1ccc(OCc2nc3ccccc3n2C(C)C)cc1`, the survival was 102%.

Regarding `COc1ccccc1CNC(=O)CCC1N=C2c3ccccc3N=C(SCc3ccc(Cl)cc3)N2C1=O` (stereo not given), the survival is 0% (active).

Regarding `O=C(CSc1nc(-c2cccs2)nc2cc(=O)[nH]n12)Nc1cccc(C(F)(F)F)c1`, the survival was 128%.

As for `COc1ccc(C2C(C(=O)Nc3ccc(C)cc3C)=C(C)Nc3nc4ccccc4n32)c(OC)c1` (stereo not given), the survival was 65%.

As to `CC(=O)c1ccc(N2CCN(S(=O)(=O)c3ccc(-c4cc(C)no4)s3)CC2)cc1`, the survival was -6% (active).

In the case of `CCc1nn(CC(=O)Nc2ccc(NC(C)=O)cc2)c(=O)c2cc3sccc3n12`, the survival is 86%.

For the compound `CC(C)(C)OC(=O)N1CCC(c2nnc(SCc3cccc(Cl)c3)o2)CC1`, the survival is 0% (active).

Regarding `COc1ccc(CNC(=O)c2ccc(-c3nc(CSc4ccc(C)cc4)c(C)o3)cc2)cc1OC`, the survival is -3% (active).

As to `Cc1nc(SCc2ccccc2Cl)c(C#N)c(C)c1C`, the survival is -2% (active).

On to `COC(=O)c1sc2cccc(F)c2c1S(=O)(=O)Nc1ccc(N(C)C)cc1`, for which the survival is 53%.

Take `Cc1ccc(C)c(CN2C(=O)C(O)(c3c[nH]c4ccccc34)c3ccccc32)c1` (stereo not given): the survival is 116%.

As for `Cc1cccn2c(=O)c(C(=O)NCCc3ccc(Cl)cc3)cnc12`, the survival was 77%.

On to `CCCC(=O)c1cc(F)c(N2CCOCC2)cc1C`, for which the survival is 121%.

In the case of `CCN(CC)C(=O)Cn1cc(/C=C(\C#N)C(N)=O)c2ccccc21`, the survival was 124%.

As to `CCOC(=O)c1c(C)oc2ncnc(Nc3ccc(OCC)cc3)c12`, the survival is 72%.

In the case of `Cc1ccc(NC(=O)c2cc(S(=O)(=O)NC3CCCCCC3)ccc2F)cc1F`, the survival is 79%.

`CCC(Oc1ccc(F)cc1)C(=O)Nc1nc(-c2ccc(F)cc2)ns1` (stereo not given): the survival was -1% (active).

On to `COc1ccc(NC(=O)C2CCN(C(=O)c3sc4nc[nH]c(=O)c4c3C)CC2)c(OC)c1`, for which the survival is 81%.

Regarding `CCOC(=O)c1ccc2ncc(C(=O)OCC)c(Nc3ccc(C)c(Br)c3)c2c1`, the survival is 72%.

For `Cc1ccc(NC(=O)C(Cc2ccccc2)n2cccc2)cc1C` (stereo not given), the survival was 13% (active).
